In the supplement of paper PMC6555819:

Legend:
Assay in all cases: PBM binding z-score (relative to random genomic background probes); higher = stronger binding; sequences stand for … in GC…GCGATTGACAGCGTAGAATGAAGG
[1] = tested on: FXR:RXRa (NR concentration 270 nM, RXRa partner concentration 90 nM)
In short: (§1)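 Binding z-scores take random background probes as their reference. They come from custom Agilent 4×180K protein-binding microarrays incubated 1 h with ligand-free nuclear receptor dimers, with antibodies against each partner (one per run) detecting binding. Scanned fluorescence was regression-normalized.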

[2] = tested on: LXRa:RXRa (NR concentration 270 nM, RXRa partner concentration 90 nM)
In short: as §1

[3] = tested on: LXRa homodimer (NR concentration 270 nM)
In short: as §1

[4] = tested on: LXRb:RXRa (NR concentration 270 nM, RXRa partner concentration 90 nM)
In short: as §1

[5] = tested on: LXRb homodimer (NR concentration 270 nM)
In short: as §1

[6] = tested on: PPARa:RXRa (NR concentration 270 nM, RXRa partner concentration 90 nM)
In short: as §1

[7] = tested on: PPARg:RXRa (NR concentration 180 nM, RXRa partner concentration 90 nM)
In short: as §1

[8] = tested on: PPARg:RXRa 270nM:90nM, anti-RXR (NR concentration 270 nM, RXRa partner concentration 90 nM)
In short: as §1

[9] = tested on: PPARg:RXRa 30nM:10nM, anti-RXR (NR concentration 30 nM, RXRa partner concentration 10 nM)
In short: as §1

[10] = tested on: PPARg:RXRa 90nM:30nM, anti-RXR (NR concentration 90 nM, RXRa partner concentration 30 nM)
In short: as §1

Sequence	PBM binding z-score [1]	PBM binding z-score [2]	PBM binding z-score [3]	PBM binding z-score [4]	PBM binding z-score [5]	PBM binding z-score [6]	PBM binding z-score [7]	PBM binding z-score [8]	PBM binding z-score [9]	PBM binding z-score [10]
TTACCAAGGTGAGCTGAGGTCGTTAATCCAACTC	1.47	0.747	-0.294	0.852	-1.14	1.4	0.0208	0.655	0.0433	0.306
CCTCGGAGGACTGAAGGTCAGAGCTGTCCGCTTT	0.88	1.89	0.285	0.745	-0.722	1.46	-0.679	0.572	-0.9	-0.111
CCTACTGGGCCAAAAAGGTCATTGGTGCCGATAA	3.94	4.46	3.31	4.08	0.197	4.67	3.1	4.12	1.19	3.34
TATACAGGGTCAAAAGCCAGAGTACGAATGTCGA	5.93	5.72	1.74	4.3	2.65	5.48	6.57	6.01	3.42	5.08
GCTAGCAGGCCGTTTGGGTCACTCAATGACGGGC	0.0511	-0.392	-0.828	-0.0413	-1.11	0.602	-0.107	-0.514	-0.56	-0.437
CCTACTGGGCCAAAGGTAATTGATTCCAATGCTC	-0.451	-0.199	-0.379	-0.0867	-0.845	3.66	8.76	7.99	6.87	8.72
TCTCGGAGGACCCGAAAGGTCAGAGCTCGACATC	2.35	2.99	1.17	2.77	-0.541	3.34	0.565	2.23	2.07	2.11
TCTCGGAGCACACGAAAGGTCAGAGCTCGACATC	1.92	3.07	1.44	2.84	-0.493	3.39	0.926	1.94	1.5	1.49
GCTGCTAGGTCAACCGATGGTCAGCTAAAGCTCG	3.72	2.83	-0.00824	1.67	-0.103	3.53	2.64	3	0.428	1.82
CCAGACAGGTGAAAGATAACTCAGTCTGGTACGC	-0.034	0.0578	-0.199	-0.0465	-0.465	0.902	1.27	1.47	0.306	1
CCTATTAGTTGACAATAAGGGCAACCGAAGCTCG	0.365	0.482	0.182	0.544	0.647	0.418	0.511	0.218	0.0655	0.0255
CGTCCAAGGTGAAGGTCAGTGAAAGAGACTCGAA	1.84	1.4	-0.233	1.25	-0.872	3.04	2.5	2.81	0.634	1.96
